According to PMC4336329 (PLoS ONE, 2015):
Hit rate of the full screen: of about 310,000 compounds, about 14,000 (4.5%) showed an effect of 50% or more. The effect is printed as a negative number. The sample holds strong results, similar compounds and a random draw of the others, so the mix is not that of the screen.

Biological target: human ether-à-go-go-related gene (hERG) potassium channel (human, UniProt Q12809)
Assay: primary screen, population patch clamp on CHO cells stably expressing hERG; higher = less effect of the substance
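Note: peak tail current of the secondary pulse compared with the same well before compound.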

Sequence of human ether-à-go-go-related gene (hERG) potassium channel (Q12809 whole entry, looked up): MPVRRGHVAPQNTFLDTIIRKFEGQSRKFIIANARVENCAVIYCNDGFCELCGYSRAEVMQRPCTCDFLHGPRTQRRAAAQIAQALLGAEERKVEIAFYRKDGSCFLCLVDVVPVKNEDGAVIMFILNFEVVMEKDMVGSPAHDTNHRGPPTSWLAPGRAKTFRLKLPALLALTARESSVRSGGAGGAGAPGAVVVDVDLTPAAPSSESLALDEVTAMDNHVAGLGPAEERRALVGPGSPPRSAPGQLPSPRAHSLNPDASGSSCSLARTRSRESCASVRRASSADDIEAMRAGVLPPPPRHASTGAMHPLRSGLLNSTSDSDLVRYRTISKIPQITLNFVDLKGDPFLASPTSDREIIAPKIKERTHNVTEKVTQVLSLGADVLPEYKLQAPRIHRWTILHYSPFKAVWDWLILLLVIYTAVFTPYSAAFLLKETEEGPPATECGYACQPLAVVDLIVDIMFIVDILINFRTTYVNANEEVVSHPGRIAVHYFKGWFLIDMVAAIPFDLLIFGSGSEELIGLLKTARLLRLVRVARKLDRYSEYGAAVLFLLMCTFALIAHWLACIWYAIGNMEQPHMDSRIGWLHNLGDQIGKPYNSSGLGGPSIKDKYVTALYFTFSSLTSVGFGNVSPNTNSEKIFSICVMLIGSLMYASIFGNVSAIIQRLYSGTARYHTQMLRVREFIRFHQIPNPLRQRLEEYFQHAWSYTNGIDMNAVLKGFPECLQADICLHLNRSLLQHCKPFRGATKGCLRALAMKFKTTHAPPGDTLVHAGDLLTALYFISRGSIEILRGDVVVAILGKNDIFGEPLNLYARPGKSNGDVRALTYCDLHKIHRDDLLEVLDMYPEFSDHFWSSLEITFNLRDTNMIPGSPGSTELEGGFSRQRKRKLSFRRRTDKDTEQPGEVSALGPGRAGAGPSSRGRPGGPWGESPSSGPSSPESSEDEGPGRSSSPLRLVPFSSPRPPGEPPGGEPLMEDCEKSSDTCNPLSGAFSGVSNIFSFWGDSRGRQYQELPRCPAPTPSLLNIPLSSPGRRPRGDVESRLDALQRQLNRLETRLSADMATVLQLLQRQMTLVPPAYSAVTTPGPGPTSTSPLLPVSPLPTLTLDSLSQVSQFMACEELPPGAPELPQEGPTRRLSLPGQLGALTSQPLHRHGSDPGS

SMILES | hERG current change (%, negative = inhibition) at 10uM [%]
O=c1c2cc(N3CCOCC3)ccc2[nH]c(=S)n1CCCN1CCCC1 | -4.98
Cc1ccsc1C(=O)C1CCCN(Cc2cc3ccccc3o2)C1 (centres unmarked) | -23.7
CCOC(=O)c1ccc(NC(=O)CNC(=O)c2ccco2)cc1 | 13.8
COc1cc2ccccc2cc1C(=O)N1CCN(c2ccccc2O)CC1 | -59.7
Cc1ccc(Nc2nc(NCCCN3CCOCC3)nc(N)c2[N+](=O)[O-])cc1C | -5.15
COc1ccc(OC)c(NC(=O)CSc2nnc(Cc3cccn3C)n2-c2ccc(F)cc2)c1 | -10.4
COc1ccccc1N1CCN(CC(O)COCc2cccs2)CC1.Cl (centres unmarked) | -19.8
NCCCC[C@H]1NC(=O)[C@H](CCC(=O)O)NC(=O)c2cc([N+](=O)[O-])cc(I)c2OCC[C@@H](C(N)=O)NC1=O | 26.6
O=C(Cc1ccccc1)NC(NC(=O)Cc1ccccc1)c1cccc([N+](=O)[O-])c1 | 4.27
CCCOc1ccc(CSC2=NCCN2)cc1[N+](=O)[O-] | -66.7
COc1ccc(CN2CCN(c3ccccn3)CC2)c(OC)c1C.O=C([O-])C(=O)[O-] | -55.8
Cc1ccc(CSC2=Nc3ccccc3C3=NC(CC(=O)NCc4ccco4)C(=O)N23)cc1 (centres unmarked) | -51.8
Cc1cc(C(=O)N2CCN(c3ccc([N+](=O)[O-])cc3)CC2)n[nH]1 | -78.5
COc1ccc(CNCc2cc(OC)ccc2OC)cc1.O=C(O)C(=O)O | -30.3
O=C(O)c1c(C(=O)O)c(-c2ccc(Br)cc2)n2c1CSC2 | 15
Cc1cc(C)cc(NC(=S)N2CCN(c3ccc(F)cc3)CC2)c1 | -8.95
Cc1ccc(N2C(=O)C(CC(=O)Nc3cccc(F)c3)N(C3CC3)C2=O)cc1 (centres unmarked) | -7.13
Cc1ccc(NC(=O)CN2c3cccc4cccc(c34)S2(=O)=O)cc1S(=O)(=O)N1CCOCC1 | 0.358
CC1(C)CC(=O)c2cc(OCC(=O)NCCCN3CCN(c4ccc(F)cc4)CC3)ccc2O1 | -72.9
COc1cccc(-c2nnc3sc(C4CCCCC4)nn23)c1 | -45.2
CCOC(=O)c1cccc(NC(=O)c2c(O)[nH]c(=O)[nH]c2=O)c1 | -2.88
N/C(=N\OC(=O)CCc1ccccc1)c1cccc(Br)c1 | 1.33
CCC(C)(C)n1nnnc1C(C(C)C)N(Cc1cccnc1)Cc1ccco1 (centres unmarked) | -2.92
CCN(CC)CCCn1c2c(c(SCC(=O)Nc3nc(C)cs3)nc1=O)CCC2 | -42.6
Cc1ccc(NC(=O)c2cc([N+](=O)[O-])ccc2N2CCOCC2)cc1S(=O)(=O)N1CCOCC1 | -46
CCc1ccccc1NC(=O)Cn1nc(C(F)(F)F)c2c1CCC2 | 7.74
Cc1cc(Br)ccc1OCCOCCN1CCCC1.O=C(O)C(=O)O | -60.7
CCN(Cc1ccccc1)C(=O)C1CCN(C/C(C)=C/c2ccccc2)CC1.O=C(O)C(=O)O | -70.4
O=C(O)CSc1nnc(Nc2ccccc2)n1-c1ccccc1 | 18.6
